# Reference: ChEMBL document CHEMBL3988442, “University of Dundee, Small-Polar-MMV Screening Library” (2021)
# Hit rate of the full screen: of about 48,000 compounds, about 13,000 (27%) showed an effect of 50% or more. The list shows a part of the results.
# System: Wolbachia pipientis
# Assay: Anti-Wolbachia Cell-Based Screen
# Assay type: functional
# Parameters: scale not given: in the data most compounds retested in dose-response had high values
# Conditions: 5 µM
row,Structure (SMILES),Percent Effect [%]
1,CCc1ccc(NS(=O)(=O)CC2=NC(=O)n3cccc3C2=O)cc1,11.57
2,Nc1ccnn1C1CCN(Cc2ccccc2)C1 (stereo not given),-4.351
3,Cn1ccnc1C(=O)NCc1cnc2n1CCN(CC1CC1)CC2.O=C(O)C(F)(F)F.O=C(O)C(F)(F)F,88.03
4,CCOc1ccccc1N(C)C(=O)c1ccc(Cl)cn1,-0.6778
5,CC(C)c1cc(C(=O)N2CCc3ccccc3C2C(=O)O)n(C)n1 (stereo not given),5.563
6,CCOCCCNC(=O)c1nn(CC)cc1Cl,13.91
7,CNC(=O)c1cc2c(nc1NC(C)C)CCN(C(=O)NC(C)C)CC2,-1.585
8,CC(C)CSc1ccc(-n2cccn2)nn1,-15.59
9,CN1C[C@@H]2CC[C@H](C1)N(Cc1ccccc1OCCN1CCOCC1)C2,-8.693
10,CCc1cnc(N2CC[C@H]3[C@@H]2CCC(=O)N3c2ccccc2)nc1.O=C(O)C(F)(F)F,97.82
11,COc1cc(CNC(=O)Nc2nnc(C(C)C)s2)ccn1,139
12,CC(C)Cn1cnnc1C1CCCN1C(=O)c1ccc(F)cc1F (stereo not given),-3.293
13,Cc1cnn(CCCNC(=O)NCCC(=O)Nc2ccccc2)c1,97.62
14,NC(=O)CN1CC(O)c2ccccc2S1(=O)=O (stereo not given),96.32
15,COc1ccc(C(=O)NCc2cccnc2N2CCOCC2)o1,-8.247
16,CC(C)c1nc(CCNC(=O)NCc2ccnc(N(C)C)c2)cs1,6.649
17,Cn1cc(CN2CCC(F)(F)C3(CCN(c4cccc(F)c4)C3)C2)cn1 (stereo not given),120.4
18,O=C(O)c1ccnc(-c2ccnc(N3CCCCCC3)n2)c1,-0.3436
19,CN1CCC(c2cc(C(F)(F)F)n3ccnc3n2)CC1,137.1
20,CCc1sc(C(=O)Nc2cnn(CC(N)=O)c2)cc1C,-1.226
21,Cc1nc(C(=O)N2CCN(c3ncccn3)[C@@H]3CS(=O)(=O)C[C@@H]32)cs1,-1.503
22,CCN1CCN(c2ccc(NC(C)c3nc(C(C)C)no3)c(C)c2)CC1 (stereo not given),117.8

row,Structure (SMILES),Percent Effect [%]
1,CN(Cc1cccc(C#N)c1)S(=O)(=O)N1CCOCC1,12.93
2,Cc1nccn1-c1cc(CNC(=O)CCNC(=O)C2CCCC2)ccn1,5.543
3,Cc1noc(C)c1CN1CCN(Cc2nc(C3CC3)no2)CC1,-14.96
4,CC(C)(C)c1cn(CC2CCCN(c3cnc4ccccc4n3)C2)nn1 (stereo not given),0.2574
5,COCCN1CCO[C@H]2CCN(C(=O)c3cccs3)CC[C@@H]21.O=C(O)C(F)(F)F,9.308
6,NC(=O)c1cc(-c2cccc(C(=O)O)c2)cs1,7.533
7,CN(Cc1nccn1C)S(=O)(=O)c1cccc(C#N)c1,5.7
8,CC(C)c1nc(C2CCCN2CCN2CCCCC2)no1 (stereo not given),99.79
9,CC(=O)N1CCC(c2nc(Cc3ccccc3)no2)C1 (stereo not given),-18.53
10,CCc1nccn1C1CCCN(C(=O)Cc2ccc(OC)c(F)c2)C1 (stereo not given),-2.667
11,CCOCCCNc1ncc(-c2onc(C)c2C)c(-c2ccco2)n1,100.1
12,N#CCSCCCN1CCCN(C(=O)c2ccccc2)CC1,13.73
13,Cc1ccc(C2CN(Cc3cnc(-c4cccnc4)s3)CCO2)o1 (stereo not given),6.287
14,O=C(Cc1ccccc1)N1CCC2(CC1)CN(c1ncccn1)CCO2,-17.85
15,Cc1ccc(CN2CCN(c3ncccc3C(N)=O)CC2CCO)cc1 (stereo not given),0.06546
16,Cc1oc(C(=O)O)cc1S(=O)(=O)Nc1cccc(Cl)c1F,105.9
17,CC(C)n1c2ccccc2c2c1cc(C(=O)NCCO)n2C(=O)N(C)C,98.19
18,O=C1CCCN1CC1CN(C(=O)N2CCOCC2)Cc2nccn2C1 (stereo not given),4.749
19,Fc1cccc(C(NCc2ncc[nH]2)c2ccccc2)c1 (stereo not given),-7.792
20,CCc1[nH]c2c(CNc3nc(C)cc(NC)n3)cc(C)cc2c1C,-10.73
21,Cc1cc(CN2CCC(CNC(=O)c3noc4c3CCCC4)C2)[nH]n1 (stereo not given),-1.453
22,CCc1nnc(CN2CCCCC2Cn2nc(C)nc2C)o1 (stereo not given),93.98

row,Structure (SMILES),Percent Effect [%]
1,CC(C)C(C)NC(=O)CN1CCSCC1 (stereo not given),15.54
2,CNC(=O)CN1CCN(C(=O)Nc2ccc(C)s2)CC1,-4.084
3,Cc1ccc(N2CCN(C(=O)COc3ncccn3)CC2)nn1,-4.899
4,CNC(=O)c1cc2c(nc1N(C)C)CCN(c1ncc(F)cn1)CC2.O=C(O)C(F)(F)F,86.67
5,Cc1cc(NC(=O)c2nc(N3CCCC3)ncc2Cl)ccc1Br,7.259
6,c1csc(-c2noc(CC3CCCO3)n2)c1 (stereo not given),5.637
7,CCC(C)C(=O)NCc1cccc(N2CCCCC2=O)c1 (stereo not given),-5.78
8,COc1cccc(-c2nccnc2C2CCN(C(C)=O)CC2)c1,-11.4
9,O=C(Cc1csc(-c2ccccc2)n1)N[C@@H](C(=O)O)c1ccccc1,112.5
10,CCOCC1CN(C(=O)c2ccnnc2)Cc2cnn(C)c21 (stereo not given),100.5
11,NC(=O)c1cccnc1N1CCN(c2ncnc3c2CCNC3)CC1,-13.85
12,CC(C)(C)c1nnc2n1C(C(=O)N1CCOCC1)CC2 (stereo not given),111.9
13,Cc1cccc(Nc2nccnc2C2CCCN2CC(N)=O)n1 (stereo not given),127.5
14,COCCN(Cc1ccco1)Cc1nc(-c2ccccc2C)no1,-8.039
15,Cn1nnn(-c2ccc(NS(=O)(=O)c3ccc(Br)cc3)cc2)c1=O,-3.296
16,CN(Cc1cn2c(n1)CN(C(=O)c1cccn1C)CC2)Cc1ccco1,10.07
17,O=C(NCc1ccccc1Cn1ccnc1)N1CCOCC1,-11.31
18,OC[C@@H](O)CN(CCC(F)(F)F)c1ncc(Cl)cn1,-0.8071
19,Cc1ccc(C(CNCc2ccncc2)N2CCOCC2)s1 (stereo not given),-8.996
20,Cc1cccc(CN2C[C@@H]3CN(C(=O)NC(C)C)C[C@@H]3C2=O)c1,0.03785
21,CC(C)c1cc(NCC2(CO)CCC2)ncn1,-3.782
